In PubChem BioAssay (NCI):
About 83,000 compounds went through this panel and 20% of them were active in at least one assay; those are over-represented in the sample as a whole.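 Growth was measured after 48 h exposure to one concentration of compound in 96-well plates. Values under 10 count as active.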 Values without a mark were called inactive. Calls of active or inactive are those of the source.

Assays:
Assay in all cases: NCI-60 one-dose screen, 48 h (100 = growth as untreated, 0 = no growth, -100 = all killed)
Settings in all cases: 10 µM unless noted
T-47D breast = test system: T-47D breast
BT-549 breast = test system: BT-549 breast
MDA-MB-435 melanoma = test system: MDA-MB-435 melanoma
SW-620 colon = test system: SW-620 colon
MCF7 breast = test system: MCF7 breast
HCT-116 colon = test system: HCT-116 colon
HCC-2998 colon = test system: HCC-2998 colon
KM12 colon = test system: KM12 colon

| Structure (SMILES) | growth (T-47D breast) | growth (BT-549 breast) | growth (MDA-MB-435 melanoma) | growth (SW-620 colon) | growth (MCF7 breast) | growth (HCT-116 colon) | growth (HCC-2998 colon) | growth (KM12 colon) |
| --- | --- | --- | --- | --- | --- | --- | --- | --- |
| C[C@@H](CO)[C@@H]1CC[C@]2(C(=O)N3CCN(C)CC3)CC[C@]3(C)[C@H](CC[C@@H]4[C@@]5(C)CC[C@H](O)C(C)(C)[C@@H]5CC[C@]43C)[C@@H]12 | 76.7% | 75.8% | 75.8% | 51.5% | 42.1% | 16.7% | 105% | 86% |
| O=P(O)(O)OCC1OC(n2cnc3c(NCc4ccccc4)ncnc32)C(O)C1O (stereo unspecified) | 22.1% | -18.8% (active) | 25.4% | 24.5% | 27.6% | 7.45% (active) | 29.9% | 80.7% |
| O=C1Nc2ccc(F)cc2/C1=N/c1nnc(Sc2ccccc2)s1 | 61.5% | 105% | 99.7% | 91.9% | 22.2% | 99.3% | 104% | 88% |
| CCC(C)Nc1ccc(NC(C)CC)cc1 (stereo unspecified) | 79.7% | 85.4% | 95.3% | 106% | 47.2% | 28.2% | 80.2% | 112% |
| COc1cc2c(c(OC)c1OC)C(=O)CC(c1cccc(NC(=O)c3ccccc3Br)c1)O2 (stereo unspecified) | 65.7% | 98.7% | 92.5% | 97.3% | 78.2% | 75.6% | 106% | 103% |
| CCCCn1sc(=O)n(Cc2ccc(CNC(=O)OCc3ccc4c(Br)cc(Br)c(O)c4n3)cc2)c1=O | 69.9% | -16.2% (active) | -35.4% (active) | 24.5% | 12% | 7.95% (active) | 24.8% | 2.42% (active) |
| CCN(CC)CCCC(C)Nc1ccc2cc(OC)ccc2n1 (stereo unspecified) | 103% | 107% | 104% | 94.4% | 84.2% | 102% | 101% | 93.2% |
| CCn1cc(C(=O)NN=C2CCCCCC2)c(=O)c2ccc(C)nc21 | 77.2% | 83% | 83.9% | 91.2% | 77.2% | 77.7% | 99.1% | 87.6% |
| CCCCCCCCCCCCCCCCCCOc1ccccc1CC(=O)NCC[N+]1(C)CCOCC1 | 62.3% | 39.8% | 76% | 79.2% | 69% | 61.8% | 31.1% | 5.07% (active) |
| C(/C=C/c1ccccc1)=Nc1ccc(CCc2ccc(N=C/C=C/c3ccccc3)cc2)cc1 | 97.5% | 91.9% | 115% | 51.6% | 69.2% | 54.1% | 108% | 106% |
| C#CC#CC#CC#CC#CC#CC#CC#CC[C@H]1OC[C@H](COC(=O)O[C@@H](C(=O)O[C@H]2C[C@@]3(O)[C@@H](OC(=O)c4ccccc4)[C@@H]4[C@]5(OC(C)=O)CO[C@@H]5C[C@H](O)[C@@]4(C)C(=O)[C@H](OC(C)=O)C(=C2C)C3(C)C)[C@@H](NC(=O)c2ccccc2)c2ccccc2)O1 | 40.6% | 53.2% | -57.8% (active) | 38% | 24.4% | 15.5% | 38.2% | 18% |
| CN(Cc1cnc2nc(N)nc(N)c2n1)c1c(Cl)cc(C(=O)NC(CCC(=O)O)C(=O)O)cc1Cl (stereo unspecified) | 53.2% | 21.9% | 25.7% | 29.1% | 19.2% | 18.9% | 20.9% | 29.6% |
| CC1(C)CC2=C3C=C[C@@H]4[C@@]5(C)CC[C@H](O)C(C)(C)[C@@H]5CC[C@@]4(C)[C@]3(C)CC[C@@]2(C(=O)O)CC1=O | 42.2% | 36.7% | 39.4% | 43.8% | 31.9% | 12.8% | 70.3% | 42.6% |
| COc1ccc(-c2ccc(-c3ccc(C(=N)N)cn3)s2)cc1 | 74.3% | 88.1% | 97% | 8.29% (active) | 44.1% | -20.8% (active) | 81.3% | 61.6% |
| CCOC(=O)NN1CC(O)=C(c2nc(-c3ccc(Br)cc3)cs2)C1=N | 94.2% | 116% | 103% | 107% | 103% | 132% | 113% | 118% |
| C#CC#CC#CC#CC#CC#CC#CC#CCC1OCC(COC(=O)O[C@@H](C(=O)O[C@H]2C[C@@]3(O)[C@@H](OC(=O)c4ccccc4)[C@@H]4[C@]5(OC(C)=O)CO[C@@H]5C[C@H](O)[C@@]4(C)C(=O)[C@H](OC(C)=O)C(=C2C)C3(C)C)[C@@H](NC(=O)c2ccccc2)c2ccccc2)O1 (stereo partly specified) | 36.6% | 14.5% | -73.5% (active) | 24.1% | 16.1% | 9.48% (active) | 1.97% (active) | 6.73% (active) |
| COc1ccc(/C=C/C(=O)c2cc3c(N)c(C(=O)Nc4ccc(OC)cc4)sc3nc2C)cc1 | 57.2% | 24.6% | -23% (active) | 19.2% | 14.3% | 16.6% | 15.9% | 13.1% |
| CCc1ccc(CCC(=O)Nc2ncc(Cc3ccc(Cl)cc3)s2)o1 | 37% | 61.3% | -64.3% (active) | 18.6% | 20% | 29.3% | 46.9% | 21.6% |
| COc1ccccc1NC(=O)c1ccc(/C=C/C(=O)c2nccn2C)cc1 | -15.8% (active) | -63.5% (active) | -75.7% (active) | -77.7% (active) | -45.6% (active) | -84.9% (active) | -85.9% (active) | -73.9% (active) |
| S=c1ssnc1-c1cccs1 | 92.6% | 116% | 83.9% | 83.7% | 91.6% | 89.4% | 98.4% | 92.1% |
| O=C(/C=C/C12c3ccccc3C(c3ccccc31)C1C(=O)NC(=O)C12)c1ccc(F)cc1 (stereo unspecified) | 12.2% | 2.77% (active) | -12.8% (active) | 4.25% (active) | 11.8% | -18.6% (active) | 10.9% | 8.33% (active) |
| C=C1C(=O)O[C@H]2[C@H]1CC/C(COC(=O)NCCCCCCCCNC(=O)OC/C1=C/CC[C@@]3(C)O[C@H]3[C@H]3OC(=O)C(=C)[C@@H]3CC1)=C\CC[C@@]1(C)O[C@@H]21 | -45.7% (active) | -88.2% (active) | -89.9% (active) | -74.7% (active) | -55.2% (active) | -79.2% (active) | -65.5% (active) | -43.9% (active) |
| CCOC(=O)C1CCN(c2ccc(N3C[C@@H](CNCc4ccc(C(=N)N)cc4)OC3=O)cc2)CC1 | 96.2% | 94.4% | 104% | 97.1% | 97.2% | 98.9% | 108% | 98.7% |
| COc1cc2oc(-c3cccc(NC(=O)c4ccc5c(c4)OCO5)c3)cc(=O)c2c(OC)c1OC | 26.3% | 41.4% | 53.3% | 64% | 43.6% | 35.5% | 53.1% | 51.3% |
| CC(/C=C1\SC(=S)N(CC(=O)NC(Cc2c[nH]c3ccccc23)C(=O)O)C1=O)=C\c1ccccc1 (stereo unspecified) | 106% | 105% | 104% | 104% | 94.8% | 112% | 103% | 107% |
| N#C/C(=C\c1ccc(Br)cc1)c1cc2ccccc2[nH]1 | 74.7% | 97% | 99.1% | 93.4% | 62.2% | 84.7% | 101% | 90.7% |
| CC(C)c1ccc(NC(=O)Nc2ccc(NC(=O)c3ccccc3N)cc2)cc1 | 38.2% | 77% | 46.5% | 54.1% | 31.6% | 51.8% | 23.5% | 29.8% |
